FBW7 act = activators of human E3 ligase FBW7 | AlphaScreen FBW7–phospho-cyclin E peptide binding, activator screen | Q969H0 | normalized activity (activation), % at 26.1 µM | actives 0.13% (n = 650,000); in the data active = normalized activity above about 1.9%;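 also: purified mutant Fbw7 with reduced substrate affinity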
MITF primary = inhibitors of human MITF | O75030 | AlphaScreen MITF homodimerization, bead proximity signal | inhibition, % at 2.6 µM | actives 0.91% (n = 650,000); in the data active = inhibition above about 50%
GPR151 ag = human GPR151 activation. activation, % at 11.2 µM. AID 1508602. PathHunter beta-arrestin GPR151 cells, luminescence. actives 1% (n = 650,000). Q8TDV0; in the data active = activation above about 4.9%
Target sequence (Q8TDV0 whole entry, looked up): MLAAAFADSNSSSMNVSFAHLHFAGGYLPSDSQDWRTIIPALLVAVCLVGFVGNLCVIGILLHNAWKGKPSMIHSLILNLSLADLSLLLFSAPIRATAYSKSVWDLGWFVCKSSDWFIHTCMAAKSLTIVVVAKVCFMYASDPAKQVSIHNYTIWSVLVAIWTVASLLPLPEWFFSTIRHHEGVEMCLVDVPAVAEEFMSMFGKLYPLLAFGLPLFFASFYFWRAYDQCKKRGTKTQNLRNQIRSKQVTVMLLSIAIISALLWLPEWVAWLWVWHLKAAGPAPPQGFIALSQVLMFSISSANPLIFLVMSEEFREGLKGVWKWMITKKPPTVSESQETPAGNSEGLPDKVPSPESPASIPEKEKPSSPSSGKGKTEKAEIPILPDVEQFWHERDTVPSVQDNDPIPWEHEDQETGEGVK
TEAD-YAP inh = TEAD-YAP interaction inhibition; HEK-TIYL cells, TEAD-Gal4/YAP UAS-luciferase luminescence; inhibition, % at 9.12 µM; actives 1.4% (n = 640,000); in the data active = inhibition above about 32%
GPR151 confirm = human GPR151 activation, confirmation screen; 6,700 tested, under 10 active; activation, % at 11.2 µM; GPR151 PathHunter beta-arrestin cells, luminescence, 90 min; % of EA-reagent control over plate median; shares compounds with GPR151 ag;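 active = mean percent activation across replicates above the confirmation screen cutoff of 4.91%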
GPR119 counter = GPR119 activation, counter-screen for GPR151 activators; activation, % at 11.2 µM; shares compounds with GPR151 ag; actives 0.3% (n = 6,700); AID 1508611; GPR119 PathHunter beta-arrestin cells, luminescence, 90 min; 0 = compound-well median, 100 = enzyme-acceptor control;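 active = mean percent activation in the counterscreen above 29.09%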;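 also: counterscreen on off-target GPR119 to flag nonselective hits from the GPR151 activator screen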
Of the large screens only hits and unclear results are named; the others gave an inactive call (follow-up assays come after a bar, where shown). In the library only some 3.5% were active in any assay of this set; here they are far more common.

NC(=O)c1cc2c(ccc3ccccc32)oc1=Nc1ccccc1	GPR151 ag 5.2 | GPR151 confirm inactive | GPR119 counter inactive
NC(=S)N/N=C/c1cc2c(cc1[N+](=O)[O-])OCO2	none
Cc1ccc(CN2CCC3(CCC(CNC(=O)c4ccccc4)O3)CC2)cc1 (stereo not given)	none
CC1(C)CC(NC(=S)Nc2ccccc2F)CC(C)(C)N1	GPR151 ag 8.3 | GPR151 confirm inactive | GPR119 counter inactive
S=C(c1cn(CCOc2ccccc2)c2ccccc12)N1CCCC1	none
COc1ccc(C(Nc2cccc(C)n2)c2ccc3cccnc3c2O)cc1 (stereo not given)	GPR151 ag 6.7, TEAD-YAP inh 87.9 | GPR151 confirm inactive | GPR119 counter inactive
COc1ccccc1CNC(=O)c1oc2ccc3c(c2c1C)C(=O)CC(C)(C)O3	none
CCn1c(SCc2nc(-c3cccs3)no2)nnc1-c1ccco1	GPR151 ag 6.9 | GPR151 confirm inactive | GPR119 counter inactive
CC(C)N(C(=O)Cc1csc(NC(=O)Nc2ccc(Cl)cc2)n1)C(C)C	GPR151 ag 11 | GPR151 confirm inactive | GPR119 counter inactive
C=CCn1c(SCC(=O)NCc2ccc3c(c2)OCO3)nc2sc3c(c2c1=O)CCC3	none
O=S(=O)(c1ccc(Br)cc1Br)N1CCOCC1	GPR151 ag 5.1 | GPR151 confirm inactive | GPR119 counter inactive
CCOC(=O)c1ccc(-c2ccc(/C=C3/C(=O)NC(=O)N(Cc4ccco4)C3=O)o2)cc1	none
CC(=O)c1ccc(NC(=O)c2ccccc2NS(=O)(=O)c2ccc(C)cc2)cc1	none
COc1ccc(NC(=O)CCCN2C(=O)CCC2=O)c(OC)c1	GPR151 ag 10.3 | GPR151 confirm inactive | GPR119 counter inactive
Cc1ccc(C(=O)NCN2CCN(c3ccccc3)CC2)cc1	GPR151 ag 6.0 | GPR151 confirm inactive | GPR119 counter inactive
Cc1c(C(=O)OC(C)C)sc(NC(=O)c2cc(Cl)ccc2Cl)c1C#N	none
COc1ccc(CCNc2nc(N3CCCC3CO)nc3c2ncn3-c2ccccc2)cc1 (stereo not given)	none
CCn1c(Sc2ccc(C=O)cc2[N+](=O)[O-])nnc1-c1ccco1	none
O=C(Nc1cccc(OC(=O)C2C3CCCCC32)c1)C1C2CCCCC21 (stereo not given)	none
O=C(c1ccc(Br)c(S(=O)(=O)N2CCCCC2)c1)N1CCCCC1	GPR151 ag 11 | GPR151 confirm inactive | GPR119 counter inactive
CC(C)(C)c1ccc(OCC(N)=O)c(Br)c1	GPR151 ag 5.9 | GPR151 confirm inactive | GPR119 counter inactive
COc1ccccc1-n1c(SCC(=O)Nc2ccc(F)cc2)nnc1-c1ccncc1	none
CNC(=O)Nc1ccc(-n2c(C(F)(F)F)nc3cc(C(F)(F)F)cnc32)cc1	none
Cc1cc(Nc2cc(F)ccc2C)n2nc(C)nc2n1	GPR151 ag 7.1 | GPR151 confirm inactive | GPR119 counter inactive
COc1cccc(CC(=O)N2CCc3nc(-c4ccccc4)c4c(c3C2)CO[C@@H](C)C4)c1	GPR151 ag 6.8 (no result: TEAD-YAP inh) | GPR151 confirm inactive | GPR119 counter inactive
O=C1NCC(O)=C1C=Nc1ccccc1	GPR151 ag 5.2 | GPR151 confirm inactive | GPR119 counter inactive
O=[N+]([O-])c1ccc(S(=O)(=O)Nc2ccc(-c3nc4ccccc4[nH]3)cc2)cc1	none
CCOc1ccc2c(c1)C(C)=CC(C)(C)N2C(=O)CCl	none
CCC(C)NS(=O)(=O)c1ccc2c(c1)OCCO2 (stereo not given)	none
CN(Cc1cccc(C(=O)NCCCCCCNS(=O)(=O)c2cccc3c(N(C)C)cccc23)c1)C(=O)Nc1ccc(-c2cn[nH]c2)cc1	FBW7 act 3.1, GPR151 ag 5.7 | GPR151 confirm inactive | GPR119 counter inactive
Cc1cccc(C)c1NC(=O)c1cc2ccccc2oc1=O	GPR151 ag 6.0 | GPR151 confirm inactive | GPR119 counter inactive
CC(C)C(=O)OCCN1C(=O)c2cccc3c(N4CCOCC4)ccc(c23)C1=O	GPR151 ag 6.6 | GPR151 confirm inactive | GPR119 counter inactive
COc1cccc(OC)c1C(=O)Nc1ncc([N+](=O)[O-])s1	GPR151 ag 5.7 | GPR151 confirm inactive | GPR119 counter inactive
CC(C)c1ccccc1NC(=O)c1cc(-c2ccc(F)cc2)c[nH]1	none

Bioassay records as filed in PubChem.
